E-sel TNF inh: E-selectin induction blockers in HUVEC – imaging, immunofluorescence, high content, primary screen | inhibition, % at 2 µM | 120,000 tested, 0.71% active | HUVEC TNFa-induced E-selectin immunofluorescence;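 active means inhibition above the batch mean plus 3 SD, and confirmed as a hit on visual image review, cut at about 43% in these data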;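 further: 0% = TNF-stimulated DMSO wells and 100% = unstimulated control wells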
HUVEC tox IL1B: cytotoxicity in IL-1B stimulated HUVEC, primary screen, cytotoxicity control for IL-1B NFkB translocation project, imaging, Hoechst nuclear count, IL-1B stimulus; HUVEC cell count loss; cell count reduction, % at 2 µM; 94,000 tested, 0.41% active; AID 845, 2007;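 active means cell count reduction more than 3 SD above the screen-wide mean, cut at about 70% in these data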;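 further: normalized per plate to untreated control cells as the no-loss baseline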
HUVEC tox TNFa: cytotoxicity in TNFa-stimulated HUVEC, primary screen, cytotoxicity control for VCAM1 expression modulator project, imaging, Hoechst nuclei count; HUVEC TNFalpha-stimulated, Hoechst cell count; cell count reduction, % at 2 µM; 93,000 tested, 0.17% active; AID 848, 2007;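 active means cell count reduction exceeding the screen mean by over 5 SD, scaled to untreated wells per plate, cut at about 78% in these data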;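 further: cells counted after 24 h of TNF alpha exposure following the 1 h pretreatment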
NFkB transloc inh: inhibitors of IL-1B driven NFkB p65 nuclear import, primary screen, imaging, HUVEC, IL-1B stimulus, high-content imaging. 94,000 tested, 0.43% active. HUVEC IL-1B NFkB p65 nuclear translocation imaging. AID 796, 2007. inhibition, % at 2 µM;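 active means inhibition above about 30% together with a positive call from visual inspection of the well image, limit read from the data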;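 further: nuclear over cytoplasmic p65 intensity ratio measured by imaging; 0% = IL-1B stimulated DMSO wells and 100% = unstimulated DMSO wells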
VCAM1 TNFa inh: inhibitors of TNFa-induced VCAM1 expression, primary screen, imaging, HUVEC, TNFa stimulus, immunofluorescence. HUVEC TNFa-induced VCAM-1 immunofluorescence, high-content imaging. inhibition, % at 2 µM. 95,000 tested, 0.48% active;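 active means inhibition above the batch mean plus 3 SD, with images confirmed as a hit by eye, cut at about 37% in these data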;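 further: 0% = TNF-stimulated DMSO wells and 100% = unstimulated control wells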
NFkB transloc pot: enhancers of NFkB p65 translocation in HUVEC – imaging, IL-1B stimulus, high-content imaging, primary screen; 94,000 tested, 0.3% active; HUVEC IL-1B NFkB p65 nuclear translocation imaging; activation, % at 2 µM; AID 819, 2007;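 active means activation above 40%, about the mean plus 3 SD, also judged a hit on visual image review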;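 further: percent activation is computed from the nuclear over cytoplasmic p65 intensity ratio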
An asterisk follows results filed as active; ? = inconclusive; / = no result shown. Shown are actives, neighbours in structure and some others; about 1.7% of the full set was active somewhere.

SMILES | E-sel TNF inh | HUVEC tox IL1B | HUVEC tox TNFa | NFkB transloc inh | VCAM1 TNFa inh | NFkB transloc pot
O=C(CN1C(=O)CCSc2ccccc21)Nc1ccc2c(c1)OCCO2 | / | 16 | 8 | 2 | 10 | -2
Cc1nc(SCc2ccc(Br)cc2)[nH]c(=O)c1C | 15 | 8 | 33 | 0 | 67* | 0
O=C1CCC([N+](=O)[O-])C(c2ccc(Cl)cc2)N1 (stereo unspecified) | -11 | -10 | -16 | 10 | 5 | -10
Cc1ccc(Nc2nc(CSc3nnnn3C)cs2)cc1 | 15 | 4 | -25 | 1 | 96* | -1
CCOc1cc(C(=O)NCc2ccc(-c3nc4ccccc4o3)cc2)cc(OCC)c1OCC | 66* | 26 | / | -10 | -26 | 9
O=C(NCCCO)c1nc2ccccc2s1 | -10 | 10 | -8 | -42 | 14 | 42*
CCOC(=O)n1c(=O)n(Cc2c(Cl)cccc2Cl)c2ccccc21 | 4 | 12 | -13 | 6 | -13 | -5
COC(c1ccccc1)c1nnc(CCC(=O)NCCC(C)C)o1 (stereo unspecified) | -16 | / | / | / | / | /
c1ccc2c(c1)oc1c(N3CCOCC3)ncnc12 | -24 | -23 | 5 | -21 | 11 | 21
O=C(N/N=C\c1c(O)ccc2ccccc12)c1ccc(Cn2cccn2)o1 | 0 | / | / | / | / | /
CCS(=O)(=O)c1ccc2oc(Nc3cc(C)cc(C)c3)nc2c1 | -12 | 4 | 3 | 16 | 4 | -16
Cc1nn(-c2ccccc2)c2c1C(O)n1c(nc3ccccc31)S2 (stereo unspecified) | -36 | / | / | / | / | /
CCCOc1cccc(C2C(C(=O)c3ccco3)=C(O)C(=O)N2CCN(CC)CC)c1 (stereo unspecified) | -4 | -26 | -5 | -49 | 7 | 49*
O=C(O)C1CCC(N2C(=O)C3CCCCC3C2=O)CC1 (stereo unspecified) | -12 | -18 | 57 | -11 | 78* | 11
O=S(=O)(NCCc1cn2ccccc2n1)c1ccc2c(c1)CCCC2 | 40 | / | / | / | / | /
O=C(CCCCn1c(=O)[nH]c2ccsc2c1=O)NCc1ccc2c(c1)OCO2 | / | 33 | 48 | 64* | -4 | -64
c1ccc(-c2nnc(CSc3nncs3)o2)cc1 | 4 | -4 | -7 | -15 | 93* | 15
COc1cc(-c2nnc3n2N=C(c2ccccc2)CS3)cc(OC)c1OC | -50 | -18 | -2 | 0 | 54* | 0
CCNC(=S)N1CCN(c2ccc([N+](=O)[O-])cc2)CC1 | -39 | 39 | -6 | 4 | 1 | -4
CCN(CC)S(=O)(=O)c1cccc(C(=O)OCC(=O)Nc2ccccc2OC(F)F)c1 | 12 | -62 | -32 | 43* | -8 | -43
CCCCCCC(=O)N/N=C(\C)Cc1ccccc1 | 4 | / | / | / | / | /
CCOc1ccc(N(CC(=O)Nc2cccc(OC)c2)S(=O)(=O)c2c(C)noc2C)cc1 | / | -18 | -16 | 50* | 15 | -49
Cc1ccc(N2CCN(C(=O)c3ccccc3NC(=O)C3CC=CCC3C(=O)O)CC2)cc1 (stereo unspecified) | -22 | 4 | -8 | -4 | 16 | 4
Cc1ccsc1C(=O)OCC(=O)Nc1cccc(S(=O)(=O)N2CCOCC2)c1 | -12 | / | / | / | / | /
COc1ccc(N(CC(=O)Nc2ccc3c(c2)OCO3)S(C)(=O)=O)c(OC)c1 | 64* | -4 | -10 | -9 | 6 | 9
SMILES | E-sel TNF inh | HUVEC tox IL1B | HUVEC tox TNFa | NFkB transloc inh | VCAM1 TNFa inh | NFkB transloc pot
CCOc1ccc(CNC(=O)C2CCN(S(=O)(=O)CC)CC2)cc1OC | 13 | 94* | 8 | -24 | 20 | 24
COCCCNC(=O)c1cn(C)c(=O)c2cc(OC)c(OC)cc12 | / | 24 | 100* | -3 | ? | 3
CCOC(=O)c1sc(NC(=O)CCCn2nc([N+](=O)[O-])cc2C)c(C(=O)OCC)c1C | -15 | / | / | / | / | /
Cc1noc(C)c1CSc1nc2ccccc2c(=O)n1-c1ccc(Cl)cc1 | 7 | 89* | -10 | 1 | -18 | -1
CCCc1cc(=O)[nH]c(SCC(=O)Nc2nonc2N)n1 | -11 | 10 | -34 | -5 | 86* | 5
CCC(C)(CC(=O)N(C)CCC#N)c1ccccc1 (stereo unspecified) | -12 | 84* | -15 | 26 | 10 | -26
CC(C)(C)OC(=O)N[C@@H](Cc1ccccc1)c1nnc(SCC(=O)O)o1 | / | -11 | -40 | -2 | -14 | 2
CCC(=O)Nc1cccc(C(=O)/C=C/c2cc(Br)ccc2OC)c1 | 46 | 12 | 5 | 2 | 69* | -2
O=C1c2cccc3c([N+](=O)[O-])ccc(c23)C(=O)N1c1ccccn1 | -24 | / | 43 | / | 33 | /
O=C(N/N=C\c1ccc(CNS(=O)(=O)c2ccc(Cl)cc2)o1)C(=O)Nc1ccc(Oc2ccccc2)cc1 | 92* | / | / | / | / | /
Cc1cccc(N2CCN(C(=O)C(C)n3nc(C)n4c(cc5occc54)c3=O)CC2)c1C (stereo unspecified) | 27 | 2 | 13 | 5 | 4 | -5
COc1ccc(N=C2S/C(=C\c3ccc(N4CCOCC4)o3)C(=O)N2CCc2c[nH]c3ccccc23)cc1 | 6 | 8 | 12 | 48* | 2 | -48
COc1ccc(S(=O)(=O)Nc2nc3n(n2)C(c2ccc(Cl)cc2)CC(=O)N3)cc1 (stereo unspecified) | -2 | -6 | 2 | -15 | 39* | 15
O=C(O)c1ccc(N2Cc3ccccc3C2)cc1O | -9 | 2 | -2 | 2 | -45 | -2
CCN(CC)CCN1C(=O)C(O)=C(C(=O)c2ccco2)C1c1ccccn1 (stereo unspecified) | 14 | 11 | -12 | -31 | -4 | 31
CC(=O)Nc1cccc(C(=O)/C=C/c2ccc(Br)cc2)c1 | -43 | / | / | / | / | /
CC(=O)c1cc(F)c(N2CCN(C(=O)COc3ccc(F)cc3)CC2)cc1C | 4 | 83* | -6 | -16 | 7 | 16
COCCCNC(=O)COc1ccc(S(=O)(=O)NCc2ccccc2)cc1Cl | 92* | / | / | / | / | /
Cc1c(Br)c([N+](=O)[O-])nn1CCCC(=O)Nc1sc2c(c1C#N)CCC2 | 24 | / | / | / | / | /
O=C(c1nc2nc(-c3ccc(Cl)cc3)cc(C(F)(F)F)n2n1)N1CCOCC1 | -1 | -26 | -35 | 31* | 10 | -31
COc1ccc2c(c1)O[C@@H](c1ccc3c(c1)OCO3)[C@H](OC(=O)Nc1cc(OC)c(OC)c(OC)c1)C2=O | -3 | / | / | / | / | /
COc1ccccc1-n1cnc2cc(NCc3ccco3)ccc21 | -17 | -11 | 19 | 12 | 40* | -12
COc1cccc(-c2cnc(NCc3cc(Cl)ccc3O)n2C)c1 | 60* | -35 | -16 | 10 | 21 | -10
O=C(NCc1ccco1)C1CCN(C(=O)c2cc3sccc3n2Cc2ccc(F)cc2)CC1 | -22 | 89* | -13 | 3 | 16 | -3

Assay outcomes (PubChem BioAssay)
